The results in this text go back to PubChem BioAssay (NCATS).

The nature of test [1]: qHTS for Inhibitors of Plasmodium falciparum (DD2) proliferation (AID 504314).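 For activity, negative = inhibition: parasite DNA measured by SYBR Green fluorescence after red cell lysis; plate controls were DMSO vehicle for no effect and artemisinin wells for full effect.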 Note: potency is the fitted concentration of half-maximal effect. An outline of the steps: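 Normalization used 0.29 uM artemisinin as full inhibition and DMSO as baseline. Parasitized erythrocytes were exposed to compounds for 72 h (37C, 5% CO2), then lysed with saponin/Triton buffer containing SYBR Green I.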
(In general: In qHTS, concentration-response curves come from the screen itself.)

A short description of test [2]: qHTS for Inhibitors of Plasmodium falciparum (GB4) proliferation (AID 504315). Note: nearly all actives have a fitted effect of over 50% in size. Note: potency is the fitted concentration of half-maximal effect. An outline of the steps:
(§1)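 Parasite growth measured as SYBR Green DNA fluorescence (ex 485, em 535 nm) after overnight lysis following 72 h culture at 37 °C, 0.3% parasitemia, 2.5% hematocrit. Values normalized against DMSO and 0.29 uM artemisinin controls, with plate-stack correction.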

The nature of test [3]: qHTS for Inhibitors of Plasmodium falciparum (7G8) proliferation (AID 504316). Note: nearly all actives have a fitted effect of over 65% in size. Note: potency is the fitted concentration of half-maximal effect. An outline of the steps: as §1
Test [4] is described as follows: qHTS for Inhibitors of Plasmodium falciparum (HB3) proliferation (AID 504318). Note: nearly all actives have a fitted effect of over 60% in size. Note: potency is the fitted concentration of half-maximal effect. An outline of the steps:
as §1

The target of test [5] is Atrial natriuretic peptide receptor 1 (Homo sapiens) (UniProt P16066). The experiment in a line: Natriuretic polypeptide receptor (hNpr1) antagonism - Pilot CMLD screen (AID 1347052; calls by dose curve;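 note: HEK293 cells with hNpr1 stimulated by hNppA peptide at 0.1 nM; cGMP level read as GloSensor luciferase luminescence after agonist stimulation; series mostly up to about 9.2 µM; % is set by controls: 0 for no effect and ±100 for the full control effect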).
Test [6] is described as follows: qHTS for Inhibitors of Plasmodium falciparum (CP250) proliferation (AID 504320).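 Note: plate controls were DMSO vehicle for no effect and 0.29 µM artemisinin control for full effect.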 The method in brief: as §1

Inconclusive results are not listed. Unmarked numbers belong to inactive results. Activity calls are given as the source filed them. Unless noted, calls come from the whole dose curve; as a rule, active = well fitted curve in the direction sought with a large enough effect; inconclusive = small, poorly fitted or top-dose-only effect, or another doubt; inactive = no such curve, though single readings can be large; an effect the other way counts as inactive or inconclusive.

Chain of Atrial natriuretic peptide receptor 1 (Homo sapiens) (P16066 whole entry, looked up): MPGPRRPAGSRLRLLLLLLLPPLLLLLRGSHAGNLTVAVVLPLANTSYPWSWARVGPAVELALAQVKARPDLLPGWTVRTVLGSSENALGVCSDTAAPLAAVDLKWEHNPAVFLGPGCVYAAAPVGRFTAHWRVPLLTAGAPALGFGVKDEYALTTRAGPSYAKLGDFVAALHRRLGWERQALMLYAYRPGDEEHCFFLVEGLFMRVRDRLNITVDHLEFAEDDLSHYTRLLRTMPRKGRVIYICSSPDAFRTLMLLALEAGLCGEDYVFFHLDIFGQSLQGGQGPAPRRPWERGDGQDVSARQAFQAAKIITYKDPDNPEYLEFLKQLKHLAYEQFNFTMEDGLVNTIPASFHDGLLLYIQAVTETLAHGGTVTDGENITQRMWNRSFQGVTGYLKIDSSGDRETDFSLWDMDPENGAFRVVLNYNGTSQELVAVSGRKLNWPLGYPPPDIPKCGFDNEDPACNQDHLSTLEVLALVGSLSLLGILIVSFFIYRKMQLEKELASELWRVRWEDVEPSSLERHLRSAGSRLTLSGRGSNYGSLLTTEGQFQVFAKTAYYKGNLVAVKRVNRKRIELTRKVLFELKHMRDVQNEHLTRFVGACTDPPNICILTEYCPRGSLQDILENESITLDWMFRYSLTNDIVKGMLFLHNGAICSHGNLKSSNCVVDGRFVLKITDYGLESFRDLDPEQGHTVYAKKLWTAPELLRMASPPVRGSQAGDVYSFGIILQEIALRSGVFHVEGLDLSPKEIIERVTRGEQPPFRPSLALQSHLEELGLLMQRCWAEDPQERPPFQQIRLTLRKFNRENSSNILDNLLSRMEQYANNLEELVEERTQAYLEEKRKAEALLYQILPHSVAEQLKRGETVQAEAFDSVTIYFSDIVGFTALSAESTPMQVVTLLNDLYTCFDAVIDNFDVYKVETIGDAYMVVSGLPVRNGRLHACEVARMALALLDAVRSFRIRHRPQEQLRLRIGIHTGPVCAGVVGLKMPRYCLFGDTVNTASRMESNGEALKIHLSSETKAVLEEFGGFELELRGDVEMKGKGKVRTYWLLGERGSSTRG

As to `C=C(C)C(=O)OC[C@@H]1CN2[C@H](c3ccc(Br)cc3)[C@H](C)CC[C@H]2C(=O)O1`, the Potency result in test [1], in test [2], in test [3], in test [4] and in test [5] was “inactive” throughout.

Regarding `CC(CCN1CCCCc2nc(C)c(C)cc21)=NO[C@@H](C)CN1CCCCc2nc(C)c(C)cc21`, the Potency entry in test [1], in test [2], in test [3], in test [4] and in test [5] was “inactive” in each case.

Take `C[C@H]1Cc2c(-c3ccccc3)nc3c(c2CO1)CN(S(=O)(=O)c1ccc(Cl)c2nonc12)CC3`: the Potency entry in test [1], in test [2], in test [3], in test [4] and in test [5] was “inactive” throughout.

For the compound `COC(=O)C1=C(C(=O)OC)[C@@H]2N(Cc3ccccc3)c3ccccc3[C@@]23C[C@@H](C(=O)OC)N(C(=O)c2cccs2)C3=N1`, the activity, negative = inhibition in test [1] was -0.326% [at 1.12 µM]. The Potency result in test [2], in test [3], in test [4] and in test [5] was “inactive” in each case.

For the compound `C=CCOC(=O)N[C@@H](c1cccs1)C(C(C)=O)C(C)=O`, the Potency entry in test [1], in test [2], in test [3], in test [4] and in test [5] was “inactive” in each case.

As for `C=C(CCN1C=C(C(=O)OCC)C(c2ccccc2)NC1=O)OC` (centres undefined), the Potency entry in test [1], in test [2], in test [3], in test [4], in test [6] and in test [5] was “inactive” each time.

On to `COc1ccc(OC)c(-c2ccccc2C=NNS(=O)(=O)c2ccc(C)cc2)c1`, for which the Potency entry in test [1], in test [2], in test [3], in test [4], in test [6] and in test [5] was “inactive” each time.

For the compound `COc1ccc(C=CC2=C[C@]3(C)C[C@]2(C)[C@H](c2ccc(OC)cc2)CC3=O)cc1`, the Potency in test [1] is 1500 nM (active); in test [2] it was 1690 nM (active); in test [3], 1510 nM (active); in test [4] it was 1510 nM (active). The Potency result in test [5] was “inactive”.

Turning to `COc1ccc(O[C@H]2C=C[C@@H](c3ccccc3)O[C@H]2CON=C2[C@H]3CCn4c(=O)n(-c5ccccc5)c(=O)n4[C@@H]3[C@H](O)[C@@H]3O[C@H]23)cc1`, the Potency result in test [1], in test [2], in test [3], in test [4] and in test [5] was “inactive” each time.

Regarding `COC(=O)c1c(C(=O)OC)c2c3ccccc3cc(-c3ccccc3)n2c1C(=O)OC`, the Potency entry in test [1], in test [2], in test [3], in test [4], in test [6] and in test [5] was “inactive” throughout.

As for `COc1ccc(-c2nc(-c3ccccc3)oc2Nc2c(C)cccc2C)cc1`, the Potency result in test [1], in test [2], in test [3], in test [4] and in test [5] was “inactive” in each case.

As for `COC(=O)N[C@@H](c1ccccc1)[C@]1(C(C)=O)CCCC1=O`, the Potency result in test [1], in test [2], in test [3], in test [4] and in test [5] was “inactive” in each case.

Consider `CCOC(=O)NN=C1C[C@@H](O)[C@@H](O)[C@@H]2[C@H]3C(=O)N(C[C@@H]4CCCO4)C(=O)[C@@H]3CC[C@H]12`, for which the Potency entry in test [1], in test [2], in test [3], in test [4] and in test [5] was “inactive” in each case.

Take `CC1(OC(=O)C2CCCC2)C(=O)C=C2C=C(c3ccsc3)N(C3CCCC3)C=C2C1=O` (centres undefined): in test [1], the activity, negative = inhibition was -4.53% [at 1.12 µM]. For the same compound, the Potency result in test [2], in test [3], in test [4], in test [6] and in test [5] was “inactive” throughout.

In the case of `CC(CCC(=O)OC[C@H]1O[C@H](C#Cc2ccccc2)C=C[C@H]1Oc1ccc(C)cc1)=NOC[C@@H](O)COCc1ccco1`, the Potency entry in test [1], in test [2], in test [3], in test [4] and in test [5] was “inactive” in each case.

On to `C=CCCN1C(=O)NC(c2ccccc2)C(C(C)=O)=C1C` (centres undefined), for which the Potency entry in test [1], in test [2], in test [3], in test [4] and in test [5] was “inactive” each time.

Consider `O=C1C2=C(C(=O)c3ccccc31)[C@H]1O[C@](CCCCN3C(=O)c4ccccc4C3=O)(Cc3c1ccc1ccccc31)O2`, for which the Potency in test [1] was 1500 nM (active); in test [2] it was 1690 nM (active); in test [3], 953 nM (active); in test [4], 757 nM (active). Moreover, the Potency entry in test [5] was “inactive”.

`CC(C)=CCN1C(=O)C2(CC(C)=C[C@@H](C)O2)c2c(Br)cccc21` (some centres undefined): the Potency entry in test [1], in test [2], in test [3], in test [4], in test [6] and in test [5] was “inactive” each time.

For `COCCN1C(=O)C2=C(C1=O)C1N(C)c3ccccc3[C@@]13C[C@@H](CO)N(C(=O)CCC(=O)OC)C3=N2` (some centres undefined), the Potency result in test [1], in test [2], in test [3], in test [4] and in test [5] was “inactive” throughout.

As for `CCCCCCCc1cc2ccccc2c2c(C(=O)OCC)c(C(=O)OCC)c(C(=O)OCC)n12`, the Potency result in test [1], in test [2], in test [3], in test [4], in test [6] and in test [5] was “inactive” throughout.

For `C=CCCCN1C=C(C(=O)OCC)C(c2ccccc2)NC1=O` (centres undefined), the Potency result in test [1], in test [2], in test [3], in test [4], in test [6] and in test [5] was “inactive” throughout.

`COC(=O)NC(C=Cc1ccccc1)C(C(C)=O)C(=O)OC` (centres undefined): the Potency entry in test [1], in test [2], in test [3], in test [4] and in test [5] was “inactive” in each case.

Consider `COCC=CC1=CC2=CC(=O)C(C)(OC(=O)c3cnc4ccccc4n3)C(=O)C2=CN1CC1CC1` (centres undefined), for which the Potency result in test [1], in test [2], in test [3], in test [4] and in test [5] was “inactive” in each case.

Turning to `CCCCc1nc2c(c3c1C[C@H](C)OC3)CN(C(=O)c1cccnc1)CC2`, the Potency result in test [1], in test [2], in test [3], in test [4] and in test [5] was “inactive” each time.

`Cc1ccc(S(=O)(=O)OCCc2ccccc2)cc1`: the Potency entry in test [1], in test [2], in test [3], in test [4], in test [6] and in test [5] was “inactive” in each case.

Take `C=CCOC(=O)N[C@H](C(C(=O)OC)=C(C)NCc1ccccc1)c1ccc(Br)cc1`: the Potency entry in test [1], in test [2], in test [3], in test [4] and in test [5] was “inactive” in each case.

Regarding `COC(=O)CCCC1=CC2=CC(=O)C(C)(OC(=O)c3cccs3)C(=O)C2=CN1CCc1ccccn1` (centres undefined), the Potency entry in test [1], in test [2], in test [3], in test [4] and in test [5] was “inactive” throughout.

For `COC(=O)C1=C2C=CCCN2C(=O)NC1c1ccccc1` (centres undefined), the Potency entry in test [1], in test [2], in test [3], in test [4], in test [6] and in test [5] was “inactive” throughout.
